Reference: PubChem BioAssay
For part of these data: Results with a measured potency or affinity are listed apart. Activity calls are given as the source filed them. Unless noted, the rule behind the calls is not given here.

Tests used:
[1] = antimalarial activity against Dd2 strain (AID 2302;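 active = growth inhibition above 50% at the single 2 µM test dose, taken to imply half-maximal potency below 2 µM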;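 note: 0% = DMSO untreated growth and 100% = chloroquine plus artemisinin killed control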); settings: P. falciparum Dd2 in RBCs, LDH growth readout, 72 h; at 2 µM; hits give high values
[2] = HepG2 cytotoxicity, primary screen, cytotoxicity control for P. falciparum antimalarial project, cell-based, ATP luminescence (AID 2303;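 active = inhibition above 50%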;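 note: 0% = DMSO wells and 100% = digitonin-killed cells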); settings: HepG2 viability, 24-48 h, at 10 µM, hits give high values
[3] = molecular target: L-lactate dehydrogenase (Plasmodium falciparum (isolate CDC / Honduras)) (UniProt Q27743); experiment: PfLDH activity inhibition – cell lysate, 3D7 strain, counter-screen for P. falciparum growth inhibition project (AID 2304);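 note: 0% = vehicle and 100% = reference inhibitor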; settings: P. falciparum 3D7 crude extract, LDH APAD/NBT absorbance; at 2 µM; hits give high values
[4] = inhibition of 3D7 malaria parasite growth – strain 3D7 (AID 2306);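 note: 0% = DMSO wells and 100% = chloroquine plus artemisinin control wells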; settings: P. falciparum 3D7 erythrocytic growth, LDH absorbance, 72 h; at 2 µM; hits give high values
[5] = molecular target: Calcium-dependent protein kinase 1 (Plasmodium falciparum (isolate 3D7)) (UniProt P62344); experiment: PfCDPK1 kinase inhibitors, biochemical, TCAMS library (AID 1159585; cut-off not given, nearly all actives have IC50 up to about 0.98 µM;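 note: inhibitors leave more ATP so luminescence rises with inhibition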); settings: recombinant PfCDPK1, Kinase-Glo ATP depletion luminescence
[6] = molecular target: Plasmodium falciparum protein kinase 6 (PK6, PF3D7_1337100) (UniProt Q8IDW1); experiment: PfPK6 kinase inhibitors, biochemical, TCAMS library (AID 1159586); settings: recombinant PfPK6, Kinase-Glo ATP depletion luminescence
[7] = molecular target: Protein kinase 7 (PK7), Plasmodium falciparum 3D7 (PF3D7_0213400) (UniProt Q7YTF7); experiment: inhibition of Plasmodium PK7 catalytic activity – biochemical, TCAMS antimalarial set, Kinase-Glo luminescence (AID 1159587); settings: recombinant PfPK7, Kinase-Glo ATP depletion luminescence
[8] = molecular target: Calcium-dependent protein kinase 4 (Plasmodium falciparum (isolate 3D7)) (UniProt Q8IBS5); experiment: PfCDPK4 kinase inhibitors, biochemical, TCAMS library (AID 1159588; cut-off not given, nearly all actives have IC50 up to about 0.91 µM); settings: recombinant PfCDPK4, Kinase-Glo ATP depletion luminescence
Sequence of Calcium-dependent protein kinase 4 (Plasmodium falciparum (isolate 3D7)) (Q8IBS5 whole entry, looked up): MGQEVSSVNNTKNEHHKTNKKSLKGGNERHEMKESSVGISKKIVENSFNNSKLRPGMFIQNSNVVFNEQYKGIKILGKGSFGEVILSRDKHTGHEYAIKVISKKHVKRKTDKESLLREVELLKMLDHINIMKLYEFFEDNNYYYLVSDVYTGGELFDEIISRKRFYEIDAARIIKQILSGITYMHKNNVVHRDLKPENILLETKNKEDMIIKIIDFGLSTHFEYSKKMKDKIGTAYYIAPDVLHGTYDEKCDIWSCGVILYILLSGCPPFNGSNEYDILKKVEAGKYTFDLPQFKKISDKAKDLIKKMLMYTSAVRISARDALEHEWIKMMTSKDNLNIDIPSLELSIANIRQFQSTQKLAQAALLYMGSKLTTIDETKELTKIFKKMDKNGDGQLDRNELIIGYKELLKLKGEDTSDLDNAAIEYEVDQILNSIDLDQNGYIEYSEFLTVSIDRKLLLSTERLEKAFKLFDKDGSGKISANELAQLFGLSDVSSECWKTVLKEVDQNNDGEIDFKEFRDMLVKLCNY

Sequence of L-lactate dehydrogenase (Plasmodium falciparum (isolate CDC / Honduras)) (Q27743 whole entry, looked up): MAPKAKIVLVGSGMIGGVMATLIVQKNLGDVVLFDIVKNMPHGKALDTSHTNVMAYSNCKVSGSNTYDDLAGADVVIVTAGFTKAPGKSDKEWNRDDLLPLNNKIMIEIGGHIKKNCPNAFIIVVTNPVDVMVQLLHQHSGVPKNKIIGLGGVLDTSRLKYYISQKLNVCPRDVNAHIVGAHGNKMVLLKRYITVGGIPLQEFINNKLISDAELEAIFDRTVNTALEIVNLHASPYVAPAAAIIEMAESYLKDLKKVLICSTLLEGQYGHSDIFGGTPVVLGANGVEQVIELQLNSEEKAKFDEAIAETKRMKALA
Sequence of Plasmodium falciparum protein kinase 6 (PK6, PF3D7_1337100) (Q8IDW1 1-305): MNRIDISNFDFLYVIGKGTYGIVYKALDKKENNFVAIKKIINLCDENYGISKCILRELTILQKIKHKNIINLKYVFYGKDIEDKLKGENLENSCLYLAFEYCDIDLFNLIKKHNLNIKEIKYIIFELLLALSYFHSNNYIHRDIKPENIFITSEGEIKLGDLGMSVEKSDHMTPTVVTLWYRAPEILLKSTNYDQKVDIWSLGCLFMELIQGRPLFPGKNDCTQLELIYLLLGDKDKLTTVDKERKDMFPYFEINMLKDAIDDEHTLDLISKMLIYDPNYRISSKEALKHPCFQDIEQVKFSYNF
Sequence of Protein kinase 7 (PK7), Plasmodium falciparum 3D7 (PF3D7_0213400) (Q7YTF7 1-343): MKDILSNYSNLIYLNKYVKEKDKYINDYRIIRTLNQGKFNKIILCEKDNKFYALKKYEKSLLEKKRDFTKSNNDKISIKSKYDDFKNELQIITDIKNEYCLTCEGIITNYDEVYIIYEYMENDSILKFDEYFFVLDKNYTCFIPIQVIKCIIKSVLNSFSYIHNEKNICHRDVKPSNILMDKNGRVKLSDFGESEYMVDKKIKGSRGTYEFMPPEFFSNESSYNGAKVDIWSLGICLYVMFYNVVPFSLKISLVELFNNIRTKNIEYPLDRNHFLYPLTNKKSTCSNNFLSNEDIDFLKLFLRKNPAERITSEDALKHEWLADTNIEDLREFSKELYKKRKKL
Sequence of Calcium-dependent protein kinase 1 (Plasmodium falciparum (isolate 3D7)) (P62344 whole entry, looked up): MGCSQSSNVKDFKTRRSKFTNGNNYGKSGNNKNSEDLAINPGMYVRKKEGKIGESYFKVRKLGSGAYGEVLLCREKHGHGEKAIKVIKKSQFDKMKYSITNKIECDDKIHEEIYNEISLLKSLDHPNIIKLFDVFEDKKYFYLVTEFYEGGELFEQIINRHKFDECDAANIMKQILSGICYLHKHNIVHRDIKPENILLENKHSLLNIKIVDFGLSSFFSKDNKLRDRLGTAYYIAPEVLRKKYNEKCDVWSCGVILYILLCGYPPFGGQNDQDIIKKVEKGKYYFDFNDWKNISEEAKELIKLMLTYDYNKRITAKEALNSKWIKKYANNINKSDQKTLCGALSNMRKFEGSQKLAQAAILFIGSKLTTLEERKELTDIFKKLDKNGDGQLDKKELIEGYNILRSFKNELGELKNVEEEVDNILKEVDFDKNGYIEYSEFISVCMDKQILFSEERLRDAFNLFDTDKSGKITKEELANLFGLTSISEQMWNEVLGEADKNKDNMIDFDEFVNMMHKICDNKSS

CCN(CC)CCN(Cc1ccc(-c2ccc(C(F)(F)F)cc2)cc1)C(=O)Cn1c(SCc2ccc(F)cc2)nc(=O)c2sccc21
active: growth inhibition [1] 65% | inhibition [2] 51% | growth inhibition [4] 101%
inactive: inhibition [3] -1% | outcome [5] | outcome [6] | outcome [7] | outcome [8]

CC(C)CNCc1ccc(-c2ccc(CN(C(=O)NCCc3ccccc3)C3CCN(Cc4ccccc4)CC3)cc2)cc1
inactive: inhibition [2] 37% | inhibition [3] -3% | outcome [5] | outcome [6] | outcome [7] | outcome [8]
active: growth inhibition [1] 62% | growth inhibition [4] 98%

Cc1cc(C(=O)CN2C(=O)NC(C)(c3cccc4ccccc34)C2=O)c(C)n1Cc1ccco1 (stereo not drawn)
inactive: growth inhibition [1] 23% | inhibition [2] -2% | inhibition [3] 0% | outcome [5] | outcome [6] | outcome [7] | outcome [8]
active: growth inhibition [4] 90%

O=C(NC1CCN(Cc2ccc3c(c2)OCCO3)CC1)c1ccc(-c2cccc(C(F)(F)F)c2)s1
inactive: growth inhibition [1] 35% | inhibition [3] 5% | outcome [5] | outcome [6] | outcome [7] | outcome [8]
active: inhibition [2] 99% | growth inhibition [4] 100%

CCCN1CCN(CCCNC(=O)c2cc3c(-c4ccc(Cl)cc4)nn(C)c3s2)CC1
active: growth inhibition [4] 88%
inactive: growth inhibition [1] 20% | inhibition [2] 46% | inhibition [3] -3% | outcome [5] | outcome [6] | outcome [7] | outcome [8]

COc1ccc(CNCCc2cccs2)cc1-c1cccc(S(=O)(=O)NCCN2CCCC2)c1
inactive: growth inhibition [1] 41% | inhibition [3] -1% | outcome [5] | outcome [6] | outcome [7] | outcome [8]
active: inhibition [2] 56% | growth inhibition [4] 98%

CCCCCCN1CCC(NCc2cccc(C#N)c2)CC1
inactive: growth inhibition [1] 9% | inhibition [2] 5% | inhibition [3] -1% | outcome [5] | outcome [6] | outcome [7] | outcome [8]
active: growth inhibition [4] 97%

CCCCCN1CCN(Cc2cccc(NC(=O)c3ccc(Cl)c(Cl)c3)c2)CC1
active: growth inhibition [4] 90%
inactive: growth inhibition [1] 33% | inhibition [2] 24% | inhibition [3] 3% | outcome [5] | outcome [6] | outcome [7] | outcome [8]

CCCc1cc(OC)c(CC2c3cc(O)c(C)cc3CCN2C)cc1OC (stereo not drawn)
inactive: inhibition [2] 32% | inhibition [3] -2% | outcome [5] | outcome [6] | outcome [7] | outcome [8]
active: growth inhibition [1] 89% | growth inhibition [4] 99%

O=C(/C=C/c1ccc(Cl)c(Cl)c1)N1CCC(CCN2CCC(c3c[nH]c4cnccc34)CC2)CC1
inactive: inhibition [3] -2% | outcome [5] | outcome [6] | outcome [7] | outcome [8]
active: growth inhibition [1] 100% | inhibition [2] 93% | growth inhibition [4] 101%

COc1cc(Br)c(S(=O)(=O)n2cc(CN3CCC(N)CC3)c3cc(Cl)ccc32)cc1OC
active: growth inhibition [4] 99%
inactive: growth inhibition [1] 32% | inhibition [2] 27% | inhibition [3] -4% | outcome [5] | outcome [6] | outcome [7] | outcome [8]

CC1(C)C(N(O)C(=O)Nc2ccc(Cl)c(Cl)c2)N(c2ccc(Cl)c(Cl)c2)C(=O)N1CCc1ccccc1 (stereo not drawn)
inactive: inhibition [2] 10% | inhibition [3] -1% | outcome [5] | outcome [6] | outcome [7] | outcome [8]
active: growth inhibition [1] 93% | growth inhibition [4] 91%

Cc1ccc(CN2CCC(Oc3cccc(NC(=O)c4ccc(C(F)(F)F)cc4)c3)CC2)cc1
active: growth inhibition [4] 92%
inactive: growth inhibition [1] 15% | inhibition [2] 37% | inhibition [3] -1% | outcome [5] | outcome [6] | outcome [7] | outcome [8]

CCCCCCCN1CC[C@@H](CCCc2ccnc3ccc(OCCCCNC(N)=O)cc23)[C@@H](CC)C1
inactive: growth inhibition [1] 18% | inhibition [2] 41% | inhibition [3] -3% | outcome [5] | outcome [6] | outcome [7] | outcome [8]
active: growth inhibition [4] 93%

Oc1ccc(CCNCc2ccc(OCc3ccccc3)c(OCc3ccccc3)c2)cc1
inactive: growth inhibition [1] 9% | inhibition [2] 31% | inhibition [3] -3% | outcome [5] | outcome [6] | outcome [7] | outcome [8]
active: growth inhibition [4] 88%

Fc1cccc(COc2ccc(Nc3ncnc4sc(C#Cc5ncc[nH]5)cc34)cc2Cl)c1
active: growth inhibition [1] 95% | inhibition [2] 55% | growth inhibition [4] 100%
inactive: inhibition [3] -3% | outcome [5] | outcome [6] | outcome [7] | outcome [8]

CCCCc1ccc2[nH]cc(C(=O)OCC)c(=O)c2c1
active: growth inhibition [1] 96% | growth inhibition [4] 95%
inactive: inhibition [2] 3% | inhibition [3] 5% | outcome [5] | outcome [6] | outcome [7] | outcome [8]

COc1ccc(Cn2c(=O)[nH]c3cc(C(=O)NC4CCN(Cc5ccccc5)CC4)ccc3c2=O)cc1
inactive: growth inhibition [1] 45% | inhibition [2] 10% | inhibition [3] -7% | outcome [5] | outcome [6] | outcome [7] | outcome [8]
active: growth inhibition [4] 97%

Cc1nc(Nc2ccncc2)cc(-c2ccncc2)n1
active: growth inhibition [4] 100%
inactive: growth inhibition [1] 3% | inhibition [2] 6% | inhibition [3] -2% | outcome [5] | outcome [6] | outcome [7] | outcome [8]

CCc1ccc(CN2CCC(CN(c3ccc(N4CCOCC4)c(F)c3)S(=O)(=O)c3ccc(C(C)(C)CC)cc3)CC2)cc1
inactive: inhibition [2] 26% | inhibition [3] -5% | outcome [5] | outcome [6] | outcome [7] | outcome [8]
active: growth inhibition [1] 94% | growth inhibition [4] 93%

CN(C)c1ccc(NC2=NC(C)(C)N=C(N)N2)cc1
inactive: growth inhibition [1] 5% | inhibition [2] -1% | inhibition [3] -4% | outcome [5] | outcome [6] | outcome [7] | outcome [8]
active: growth inhibition [4] 95%

O=C(NCCCCN1CCC(c2ccc3c(c2OCC2CC2)CCCC3)CC1)c1ccc(NC(=O)c2ccc(Cl)cc2)cc1
active: growth inhibition [1] 93% | growth inhibition [4] 101%
inactive: inhibition [2] 23% | inhibition [3] -4% | outcome [5] | outcome [6] | outcome [7] | outcome [8]

O=C(O)c1ccc(NC(=O)C2CC(=O)N(Cc3ccc(Cl)cc3)C(=Nc3ccc(Cl)cc3)S2)cc1 (stereo not drawn)
inactive: inhibition [2] -1% | inhibition [3] -6% | outcome [5] | outcome [6] | outcome [7] | outcome [8]
active: growth inhibition [1] 95% | growth inhibition [4] 99%

CCOc1cc(C(=O)NC2CCN(Cc3ccccc3)CC2)ccc1-c1nc2ccc(Cl)cc2[nH]1
active: growth inhibition [1] 84% | growth inhibition [4] 101%
inactive: inhibition [2] 10% | inhibition [3] -6% | outcome [5] | outcome [6] | outcome [7] | outcome [8]

CCOc1ccccc1N1CCN(CCCNC(=O)/C(=C/C=C/c2cc3cc(Cl)c(Cl)cc3[nH]2)OC)CC1
inactive: inhibition [2] 45% | inhibition [3] -4% | outcome [5] | outcome [6] | outcome [7] | outcome [8]
active: growth inhibition [1] 93% | growth inhibition [4] 98%

CC(C)NCc1ccc(OCc2cccc(COc3ccc(CNC(C)C)cc3I)c2)c(I)c1
inactive: inhibition [3] 6% | outcome [5] | outcome [6] | outcome [7] | outcome [8]
active: growth inhibition [1] 92% | inhibition [2] 100% | growth inhibition [4] 101%

CC(C)(C)c1ccc(NC(=O)c2ccc(CN3CCCN(Cc4cccc(C#N)c4)CC3)cc2)cc1
active: inhibition [2] 54% | growth inhibition [4] 99%
inactive: growth inhibition [1] 12% | inhibition [3] -5% | outcome [5] | outcome [6] | outcome [7] | outcome [8]

CCCC(C)NC(=O)[C@H]1CNCCN1C(=O)CCCc1ccccc1 (stereo partly drawn)
active: growth inhibition [1] 98% | growth inhibition [4] 96%
inactive: inhibition [2] 47% | inhibition [3] 4% | outcome [5] | outcome [6] | outcome [7] | outcome [8]

COc1cc2ccccc2cc1OCCCN1CCN(CC(c2ccc(F)cc2)N2CCN(C(C)C)CC2)CC1 (stereo not drawn)
active: growth inhibition [1] 92% | inhibition [2] 72% | growth inhibition [4] 100%
inactive: inhibition [3] -3% | outcome [5] | outcome [6] | outcome [7] | outcome [8]

NC1=NC(c2ccccc2)N(OCc2ccccc2)C(N)=N1 (stereo not drawn)
inactive: growth inhibition [1] 21% | inhibition [2] 5% | inhibition [3] -6% | outcome [5] | outcome [6] | outcome [7] | outcome [8]
active: growth inhibition [4] 96%

COc1ccc(S(=O)(=O)N2CCCc3ccc(Br)cc32)cc1N1CCN(C(=O)C(Cl)(Cl)Cl)CC1
active: growth inhibition [1] 93% | growth inhibition [4] 97%
inactive: inhibition [2] 23% | inhibition [3] 2% | outcome [5] | outcome [6] | outcome [7] | outcome [8]

O=C(/C=C/c1ccc(I)cc1)NCCCCCN1CCC(c2c[nH]c3ccccc23)CC1
inactive: growth inhibition [1] 2% | inhibition [2] 43% | inhibition [3] -4% | outcome [5] | outcome [6] | outcome [7] | outcome [8]
active: growth inhibition [4] 95%

Nc1ccc(-c2csc(Nc3ccncc3)n2)cc1
active: growth inhibition [1] 50% | growth inhibition [4] 95%
inactive: inhibition [2] 12% | inhibition [3] -3% | outcome [5] | outcome [6] | outcome [7] | outcome [8]

CC(C)CCN1CCC(Oc2ccc(NC(=O)c3cccs3)cc2Cl)CC1
inactive: inhibition [2] 31% | inhibition [3] -6% | outcome [5] | outcome [6] | outcome [7] | outcome [8]
active: growth inhibition [1] 96% | growth inhibition [4] 97%

CCN(CC)CCN(Cc1ccc(-c2ccc(C(F)(F)F)cc2)cc1)C(=O)Cn1c(CCc2cccc(F)c2F)nc(=O)c2ccc(F)cc21
active: growth inhibition [4] 98%
inactive: growth inhibition [1] 41% | inhibition [2] 14% | inhibition [3] 3% | outcome [5] | outcome [6] | outcome [7] | outcome [8]

COc1c(F)ccc2ncc(Cl)c(CCN3CCC(NCc4ccc5c(n4)NC(=O)CS5)CC3)c12
inactive: growth inhibition [1] 29% | inhibition [2] 30% | inhibition [3] 2% | outcome [5] | outcome [6] | outcome [7] | outcome [8]
active: growth inhibition [4] 98%
